Results on 12 compounds are retold here after PubChem BioAssay.

The source made the active and inactive calls.

For one test, the target named is Albumin (Bos taurus) (UniProt P02769). Nature of the test: bovine serum albumin binders on microarray, profiling panel, artefact control for SMM control protein annotation, biochemical, small-molecule microarray, Alexa647 label, 635/667 nm fluorescence (AID 1118).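 Note: score merges 667 nm emission intensity and signal-to-noise per printed compound spot.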 The conditions noted are these: BSA-A647 binding, fluorescence 635 nm, higher = more signal.
A short description of test [1]: small-molecule microarray binders of probe aXIP, primary screen, biochemical, NeuroSMM set, 635/667 nm fluorescence (AID 1119).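 Note: probe is the protein aXip251-270 applied at 1 µg/mL to compound-printed slides; binding of probe to printed compounds measured as 667 nm fluorescence plus signal to noise.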 The conditions noted are these: higher = more signal, called active from +8 up or from −8 down.
Test [2] in a line: small-molecule binders of probe aNOTCH3, primary screen, biochemical, small-molecule microarray, 635/667 nm fluorescence (AID 1120).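 Note: probe is a biotin-tagged antibody raised against NOTCH3 rather than NOTCH3 protein; score merges spot fluorescence near 667 nm with spot signal to noise.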 The conditions noted are these: higher = more signal.
Test [3] can be described thus: small-molecule binders of probe aNOTCH2, primary screen, biochemical, small-molecule microarray, 635/667 nm fluorescence (AID 1121).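 Note: score merges feature fluorescence read at 667 nm with its signal to noise.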 The following applies: higher = more signal.
For test [4], the target named is Carbonic anhydrase 2 (Homo sapiens) (UniProt P00918). Nature of the test: CAII small-molecule binders, profiling panel, biochemical, small-molecule microarray, Alexa647-labelled CAII (AID 1122). The conditions noted are these: CAII-A647 binding fluorescence, higher = more signal.
The nature of test [5]: COS7 lysate on small-molecule microarray, probe aHis, 635 nm (AID 1123).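 Note: z-score combines 667nm fluorescence intensity with signal-to-noise per printed compound spot.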 The conditions noted are these: COS7 cell lysate, fluorescence, higher = more signal.
Test [6] in a line: compound binding in COS7 lysate, probe aLAP1, primary screen, cell lysate, small-molecule microarray (AID 1124).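 Note: lysate comes from COS7 cells expressing LAP1 and is applied at 0.3 µg/mL; score merges spot fluorescence near 667 nm with signal-to-noise over triplicate slides.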 The following applies: probe aLAP1, fluorescence, higher = more signal.
Another test deals with Sam68 (KHDRBS1). Put plainly: Sam68 small-molecule binders, primary screen, biochemical, small-molecule microarray, 635 nm fluorescence (AID 1125).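 Note: score merges 667 nm channel intensity with signal to noise over triplicate slides.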 The following applies: small-molecule microarray binding, higher = more signal.
The subject of test [7] is Chordin-like protein 2 (CHRDL2). Nature of the test: CHRDL2 small-molecule binders, primary screen, biochemical, small-molecule microarray, 635 nm fluorescence (AID 1126).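 Note: printed compound slides probed with Chrdl2 protein at 4 µg/mL for 1 h at 4 C; score merges 667 nm emission intensity with signal to noise over three replicate slides.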 The following applies: small-molecule microarray binding, fluorescence 635 nm; higher = more signal.
The target of test [8] is Concanavalin-A (Canavalia ensiformis) (UniProt P02866). Nature of the test: ConA small-molecule binders, primary screen, artefact control for SMM control protein annotation, biochemical, small-molecule microarray, Alexa647 label, 635 nm (AID 1127).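 Note: z combines 667 nm emission intensity with signal-to-noise across three replicate slides.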 The conditions noted are these: ConA-A647 binding fluorescence, higher = more signal.
Concanavalin-A (Canavalia ensiformis), sequence (P02866 whole entry, looked up): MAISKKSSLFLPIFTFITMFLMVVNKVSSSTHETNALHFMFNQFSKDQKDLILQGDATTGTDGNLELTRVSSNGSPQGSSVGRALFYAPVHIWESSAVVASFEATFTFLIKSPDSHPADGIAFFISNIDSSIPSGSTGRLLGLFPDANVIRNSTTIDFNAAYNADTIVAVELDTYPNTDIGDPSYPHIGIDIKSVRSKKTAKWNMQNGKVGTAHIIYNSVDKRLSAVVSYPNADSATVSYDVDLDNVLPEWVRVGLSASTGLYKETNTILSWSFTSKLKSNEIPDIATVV

Albumin (Bos taurus), sequence (P02769 whole entry, looked up): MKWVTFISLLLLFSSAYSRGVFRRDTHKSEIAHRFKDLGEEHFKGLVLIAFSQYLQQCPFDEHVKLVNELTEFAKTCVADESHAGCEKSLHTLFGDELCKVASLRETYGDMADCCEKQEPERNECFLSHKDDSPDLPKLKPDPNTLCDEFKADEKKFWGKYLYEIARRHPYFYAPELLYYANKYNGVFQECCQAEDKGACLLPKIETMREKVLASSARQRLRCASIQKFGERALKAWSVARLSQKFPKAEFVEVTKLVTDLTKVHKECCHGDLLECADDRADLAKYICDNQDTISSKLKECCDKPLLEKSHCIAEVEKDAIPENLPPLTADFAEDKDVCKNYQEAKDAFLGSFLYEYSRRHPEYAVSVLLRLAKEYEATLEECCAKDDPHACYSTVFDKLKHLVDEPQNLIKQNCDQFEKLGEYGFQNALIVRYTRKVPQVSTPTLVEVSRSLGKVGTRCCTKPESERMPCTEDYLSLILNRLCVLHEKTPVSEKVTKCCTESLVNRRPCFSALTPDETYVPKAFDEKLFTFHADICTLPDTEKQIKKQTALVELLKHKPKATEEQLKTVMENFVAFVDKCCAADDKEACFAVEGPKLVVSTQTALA

As to `C#CCCCON=C1C[C@@H](O)[C@@H](O)[C@@H]2[C@@H]3C(=O)N(CCC(=O)OCC)C(=O)[C@@H]3CC[C@H]12`, the composite z-score is 0.356 with Albumin (Bos taurus); -0.042 in test [2]; -0.0837 in test [3]; 0.222 in [4]; 0.769 in test [5]; 0.613 in test [6]. For the same compound, the results for the composite z-score (in the test with Sam68 (KHDRBS1); in test [7]; in test [8]) were 1.32, 0.247 and 1.07, respectively. Also, in [1], the composite Z-score is 0.269 (inactive).

As for `CCOC(=O)[C@H](Cc1ccccc1)NC(=O)CCC1CC(OC(=O)NCCc2ccc(F)cc2)CC2(CCCC(COC(=O)NCc3ccccc3)O2)O1` (stereo not given in full), the composite z-score with Albumin (Bos taurus) was 0.0213; in test [2] it was -0.0711; in test [3] it was -0.124; in test [4], 0.108; in [5] it was 0.244; in test [6], -0.106. The results for the composite z-score (with Sam68 (KHDRBS1); in test [7]; in test [8]) were 1.2, 0.468 and 0.477, respectively. The composite Z-score in test [1] is 0.42 (inactive).

With `CC(C)(C)N1C(=O)[C@H]2[C@H]3[C@H](O)[C@H](O)CC(=O)[C@H]3CC[C@H]2C1=O`, the composite z-score was 0.472 with Albumin (Bos taurus); -0.0581 in test [2]; -0.155 in test [3]; 0.0658 in test [4]; 0.165 in test [5]; 0.206 in [6]. The composite z-score stood at 0.892 in the test on Sam68 (KHDRBS1), 0.357 in [7] and 0.673 in test [8]. The composite Z-score in [1] is 0.403 (inactive).

Turning to `COC(=O)[C@@H]1CC[C@@H](C)[C@H](c2ccc(Br)cc2)N1`, the composite z-score with Albumin (Bos taurus) is -0.0822; in test [2], -0.0111; in test [3], -0.0165; in test [4], -0.203; in test [5], 0.0852; in test [6] it was -0.117. Also, the composite z-score with Sam68 (KHDRBS1) is -0.8; in test [7], 0.202; in [8], 0.0592. In addition, the composite Z-score in [1] was 0.644 (inactive).

Turning to `CC(C)C[C@H](NC(=O)CCC1CC(OC(=O)NCc2cccc3ccccc23)CC2(CCCC(COC(=O)NCc3ccccc3)O2)O1)C(=O)NCC(c1ccccc1)c1ccccc1` (stereo not given in full), the composite z-score with Albumin (Bos taurus) is 0.163; in [2], 0.0876; in test [3], -0.234; in test [4] it was 0.404; in [5], 0.743; in test [6], 1.09. Further, the composite z-score amounted to 1.31 in the test with Sam68 (KHDRBS1), 0.546 in [7] and 0.347 in test [8]. Moreover, the composite Z-score in test [1] is -0.0662 (inactive).

`CCOC(=O)[C@H](Cc1ccccc1)NC(=O)CCC1CC(OC(=O)NCCc2ccc(F)cc2)CC2(CCCC(COC(=O)NCCOC)O2)O1` (stereo not given in full): the composite z-score was 0.257 with Albumin (Bos taurus); 0.0525 in test [2]; -0.157 in [3]; 0.0121 in test [4]; 1.07 in test [5]; 0.148 in test [6]. Also, the composite z-score in the test on Sam68 (KHDRBS1) amounted to 1.32; in test [7], 0.657; in test [8], 0.404. Besides, in test [1], the composite Z-score was 0.0225 (inactive).

`CON=C(C)CCC(=O)OC[C@H]1O[C@H](c2ccccc2)C=C[C@@H]1Oc1ccc(OC)cc1`: the composite z-score is 0.443 in the test with Albumin (Bos taurus); -0.0687 in [2]; -0.146 in test [3]; -0.185 in [4]; -0.0845 in test [5]; 0.2 in [6]. The composite z-score with Sam68 (KHDRBS1) is -0.209; in [7] it was 0.406; in test [8], 0.0078. In test [1], the composite Z-score is -0.222 (inactive).

Take `C[C@H]1Cc2c(COc3ccccc3)nc3c(c2CO1)CN(CCOc1ccccc1)CC3`: the composite z-score is -0.16 with Albumin (Bos taurus); 0.0282 in test [2]; -0.0746 in [3]; 0.635 in test [4]; 1.14 in [5]; 0.282 in test [6]. In addition, the values for the composite z-score (with Sam68 (KHDRBS1); in test [7]; in [8]) were 1.32, 0.522 and 1.08, respectively. Further, in [1], the composite Z-score was -0.711 (inactive).

In the case of `CC(C)[C@@H](OCc1ccccc1)[C@H](C)C=NOC[C@@H](O)COCc1ccco1`, the composite z-score with Albumin (Bos taurus) is -0.113; in [2] it was -0.819; in [3], -0.244; in [4] it was -0.512; in test [5], 0.0121; in [6], 0.0218. For the same compound, the figures for the composite z-score (in the test on Sam68 (KHDRBS1); in test [7]; in [8]) were -0.185, -1.48 and -1.15, respectively. In test [1], the composite Z-score is -0.0572 (inactive).

On to `COc1cccc([C@@H]2Oc3ccc(OC)cc3C(=O)[C@H]2O)c1`, for which the composite z-score is 0.78 with Albumin (Bos taurus); -0.0377 in test [2]; -0.119 in [3]; 0.445 in [4]; -0.279 in test [5]; 0.158 in test [6]. Moreover, the composite z-score in the test on Sam68 (KHDRBS1) was determined as 0.325; in test [7] it was 0.488; in [8] it was 0.711. Also, the composite Z-score in test [1] was 0.0773 (inactive).

Take `CC(C)CON=C1C[C@@H](O)[C@@H](O)[C@@H]2[C@@H]3C(=O)N(C4CCCCC4)C(=O)[C@@H]3CC[C@H]12`: the composite z-score with Albumin (Bos taurus) was 0.536; in [2], 0.0021; in test [3] it was -0.125; in test [4], 0.445; in test [5] it was 0.84; in [6], 0.606. The composite z-score in the test with Sam68 (KHDRBS1) stood at 1.3; in test [7] it was 0.25; in test [8], 1.11. Also, the composite Z-score in test [1] was -0.409 (inactive).

With `O=C1C[C@@H](O)[C@@H](O)[C@@H]2[C@@H]3C(=O)N(Cc4ccccc4)C(=O)[C@@H]3CC[C@@H]12`, the composite z-score with Albumin (Bos taurus) is 0.256; in test [2], -0.0328; in test [3] it was -0.12; in test [4], 0.0093; in test [5], -0.281; in test [6], 0.213. Moreover, the composite z-score was 0.63 in the test on Sam68 (KHDRBS1), 0.791 in test [7] and 0.633 in test [8]. Besides, in test [1], the composite Z-score is 0.277 (inactive).
